{
  "source": "PubChem BioAssay (NCI)",
  "note": "This is part of a sample that, as a whole, favours compounds with a hit. Of some 83,000 tested, about 20% had one in any assay.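 Values shown are percent growth following 48 h exposure of cells in 96-well plates to a single concentration of compound; below 10 was considered active.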 Unmarked numbers belong to inactive results. The source made the active and inactive calls.",
  "data": [
    {"system": "A549/ATCC NSCLC", "assay": "NCI-60 one-dose screen, 48 h (100 = growth as untreated, 0 = no growth, -100 = all killed)", "conditions": "10 µM", "description": "Growth inhibition of the A549/ATCC human Non-Small Cell Lung tumor cell line is measured as a screen for anti-cancer activity. Cells are grown in 96 well plates and exposed to the test compound for 48 hours. Compounds are tested at a single concentration, which is 10^-5 M for most compounds. The reported endpoint is percent growth (GI% or GIPRCNT), where numbers from 0 - 100% represent growth inhibition, and numbers from -100% - 0 represent cell death. For example, a value of 40 represents 60% growth inhibition. A value of 0 means no net growth occurred over the course of the experiment. A value of -40 indicates 40% of cells at the beginning of the experiment died by the end of the experiment. A value of -100 means all cells are dead at the end of the experiment.\nNCI-60 Human Tumor Cell Lines Screen was performed using the standard one-dose NCI protocol, which is described in more detail at https://dtp.cancer.gov/discovery_development/nci-60/default.htm.\nCompounds with GIPRCNT values below 10 were considered active. Activity score was based on GIPRCNT using the following formula: […]\nScore is 0 for GIPRCNT values of 100 or above, 50 for GIPRCNT values of 0, and 100 for GIPRCNT values of -100.", "values": [
      {"smiles": "COC(=O)C[C@](O)(CCC(C)C)C(=O)O[C@H]1C(OC)=C[C@@]23CCCN2CCc2cc4c(cc2[C@@H]13)OCO4", "growth": "-20.5% (active)"},
      {"smiles": "O=C(/C=C/c1ccco1)c1nc2ccccc2n1Cc1ccc(Br)cc1", "growth": "47.3%"},
      {"smiles": "CC1=C(C=O)C2=C(C)C3(CC3)[C@@](C)(O)C(=O)C2=C1", "growth": "17.8%"},
      {"smiles": "CC1=C(CCC=O)C2=C(C)C3(CC3)[C@@](C)(O)C(=O)C2=C1", "growth": "-2.03% (active)"},
      {"smiles": "CC12CCC3(CCC(=O)NCCCNc4ccnc5cc(Cl)ccc45)[C@@](C)(OO[C@]3(C)O1)O2", "growth": "25.3%"},
      {"smiles": "O=C([Se]C1C=CCCC1)c1ccc(C(=O)[Se]C2C=CCCC2)s1", "note": "(stereo not given)", "growth": "-7.22% (active)"},
      {"smiles": "C=CC[Se]C(=O)c1ccc(C(=O)[Se]CC=C)s1", "growth": "1.38% (active)"},
      {"smiles": "COCCOCCOCCOc1ccc(-n2cc(CCCN(CCNc3ccnc4cc(Cl)ccc34)C(=O)CCC(=O)O[C@@H]3O[C@@H]4OC5(C)CC[C@H]6[C@H](C)CC[C@@H]([C@H]3C)[C@@]46OO5)nn2)cc1", "growth": "46.1%"},
      {"smiles": "O=C(/C=C/c1ccc(F)cc1)c1nc2ccccc2n1Cc1ccc(F)cc1", "growth": "27.2%"},
      {"smiles": "O=C(/C=C/c1ccc(Cl)cc1Cl)c1nc2ccccc2n1Cc1ccc(Br)cc1", "growth": "86.5%"},
      {"smiles": "CCOP(=O)(CC(F)(F)C(F)(F)F)OCC", "growth": "76.2%"},
      {"smiles": "O=C(/C=C/c1ccc(Cl)cc1)c1nc2ccccc2n1Cc1ccc(Br)cc1", "growth": "73.4%"},
      {"smiles": "CC(C)N=C([Se])NC(=O)c1cccs1", "growth": "17.6%"},
      {"smiles": "CC[C@]12C=CCN3CC[C@@]4(c5ccc(OC)cc5N(C)[C@H]4[C@@](O)(C(=O)OC)[C@@H]1OC(=O)CCC[P+](C1CCCCC1)(C1CCCCC1)C1CCCCC1)[C@@H]32", "growth": "14.1%"},
      {"smiles": "COc1cc(OC)c(S(=O)(=O)N(CCCl)CCCl)cc1C(=O)/C=C/c1ccc(C)cc1", "growth": "79.2%"},
      {"smiles": "C[C@H]1[C@H](OC(=O)CCC(=O)N(CCCc2cn(-c3ccc([N+](=O)[O-])cc3)nn2)CCNc2ccnc3cc(Cl)ccc23)O[C@@H]2OC3(C)CC[C@H]4[C@H](C)CC[C@@H]1[C@@]24OO3", "growth": "52.6%"},
      {"smiles": "O=C(/C=C/c1ccccc1)c1nc2ccccc2n1Cc1ccc(Br)cc1", "growth": "-3% (active)"},
      {"smiles": "O=C(NC([Se])=NC1CCCCC1)c1ccccc1", "growth": "21.1%"},
      {"smiles": "COC(=O)CCn1c(-c2ccc(-n3cc(-c4ccc(O[C@H]5O[C@@H]6OC7(C)CC[C@H]8[C@H](C)CC[C@@H]([C@H]5C)[C@@]68OO7)cc4)nn3)cc2)nc2ccccc21", "growth": "30.9%"},
      {"smiles": "COC(=O)C[C@](O)(CCC(C)C)C(=O)O[C@@H]1C(OC)=C[C@]23CCCN2CCc2cc4c(cc2[C@H]13)OCO4", "growth": "-27.1% (active)"},
      {"smiles": "C[C@H]1[C@H](OC(=O)CCC(=O)Nc2cnccn2)O[C@@H]2OC3(C)CC[C@H]4[C@H](C)CC[C@@H]1[C@@]24OO3", "growth": "62.6%"},
      {"smiles": "CC(=O)Oc1ccccc1C(=O)NC([Se])=NC1CCCCC1", "growth": "20.4%"},
      {"smiles": "COP(=O)(CC(F)(F)C(F)(F)F)OC", "growth": "87.4%"},
      {"smiles": "COc1cc2cc(C(=O)N3C[C@@H](CCl)c4c3cc(OC(=O)N3CCN(C)[C@@H]5CSSC[C@H]53)c3ccccc43)[nH]c2c(OC)c1OC", "growth": "-58.4% (active)"},
      {"smiles": "CC[C@@]12CC(C(=O)OC)=C3Nc4cc5c(cc4[C@@]34CCN(C[C@H]3O[C@H]31)[C@@H]24)[C@@H]1[C@H](O5)[C@@H](O)[C@@]2(CC)CC(C(=O)OC)=C3Nc4cc(OC)ccc4[C@@]34CCN1[C@@H]24", "growth": "25.7%"},
      {"smiles": "COCCOCCOCCOc1ccc(-n2cc(-c3ccc(O[C@H]4O[C@@H]5OC6(C)CC[C@H]7[C@H](C)CC[C@@H]([C@H]4C)[C@@]57OO6)cc3)nn2)cc1", "growth": "60.1%"},
      {"smiles": "C[C@H]1[C@@H](CC(=O)N[C@@H](Cc2coc3ccccc23)B(O)O)O[C@@H]2OC3(C)CC[C@H]4[C@H](C)CC[C@@H]1[C@@]24OO3", "growth": "19.1%"},
      {"smiles": "COC(=O)c1ccc(-n2cc(CCCN(CCNc3ccnc4cc(Cl)ccc34)C(=O)CCC(=O)O[C@@H]3O[C@@H]4OC5(C)CC[C@H]6[C@H](C)CC[C@@H]([C@H]3C)[C@@]46OO5)nn2)cc1", "growth": "44.4%"},
      {"smiles": "CC(=C\\C(=O)Oc1ccc2c3c1OC1C(O)CCC4(O)C(C2)N(CC2CCC2)CCC314)/C=C1\\CCCc2ccccc21", "note": "(stereo not given)", "growth": "48.9%"},
      {"smiles": "CN(C)CCc1cn(C2CCC2)c2cccc(O)c12", "growth": "71.8%"},
      {"smiles": "Cc1c2oc3c(C)ccc(C(=O)N[C@@H]4C(=O)N[C@H](C(C)C)C(=O)N5CCC[C@H]5C(=O)N(C)CC(=O)N(C)[C@@H](C(C)C)C(=O)OC4C)c3nc-2c(C(=O)N[C@@H]2C(=O)N[C@H](C(C)C)C(=O)N3CC(=O)C[C@H]3C(=O)N(C)CC(=O)N(C)[C@@H](C(C)C)C(=O)OC2C)c(N)c1=O", "note": "(stereo not given in full)", "growth": "8.06% (active)"},
      {"smiles": "COc1cc(OC)c(/C=C/C(=O)c2nc3ccccc3n2Cc2ccc(F)cc2)c(OC)c1", "growth": "88.6%"},
      {"smiles": "CC[C@]12C=CCN3CC[C@@]4(c5ccc(OC)cc5N(C)[C@H]4[C@@](O)(C(=O)OC)[C@@H]1OC(=O)CCCC[P+](C1CCCCC1)(C1CCCCC1)C1CCCCC1)[C@@H]32", "growth": "11.6%"},
      {"smiles": "CC12OOC(C)(OO1)C2CCC(=O)NCCCNc1ccnc2cc(Cl)ccc12", "note": "(stereo not given)", "growth": "87.8%"},
      {"smiles": "COc1ccc(OC)c(/C=C/C(=O)c2nc3ccccc3n2Cc2ccc(F)cc2)c1", "growth": "8.34% (active)"},
      {"smiles": "COc1cc(OC)c(S(=O)(=O)N(CCCl)CCCl)cc1C(=O)/C=C/c1cc(OC)c(OC)c(OC)c1", "growth": "3.9% (active)"},
      {"smiles": "CC12OOC(C)(OO1)C2CCC(=O)NCCNc1ccnc2cc(Cl)ccc12", "note": "(stereo not given)", "growth": "119%"},
      {"smiles": "CC[C@]12C=CCN3CC[C@@]4(c5ccc(OC)cc5N(C)[C@H]4[C@@](O)(C(=O)OC)[C@@H]1OC(=O)CCCC[P+](c1ccc(C)cc1)(c1ccc(C)cc1)c1ccc(C)cc1)[C@@H]32", "growth": "-92.2% (active)"},
      {"smiles": "CCOP(=O)(OCC)C(NC(C)=O)C(=O)SCCN", "note": "(stereo not given)", "growth": "107%"},
      {"smiles": "COc1ccc2cc([C@H](C)C(=O)[Se]CCC#N)ccc2c1", "growth": "-64.9% (active)"}
    ]}
  ]
}
